Gli-Sufu antag – blocks Gli-Sufu signaling in a luciferase reporter. Sufu-KO-LIGHT fibroblasts, Gli luciferase reporter luminescence. inhibition, % at 5 µM. actives 0.74% (n = 340,000). AID 588413;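 active = inhibition above about 55%, limit read from the data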;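 also: 0% = DMSO-treated cells and 100% = wells with medium but no cells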
Beta apoptosis – blocks beta cell apoptosis; AID 435005; actives 0.8% (n = 300,000); protection from apoptosis, % (concentration not given with the values); INS-1E cytokine-induced death, ATP luminescence, 48 h; percent of positive-control rescue, neutral wells zero;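 active = Every replicate reaches about 75%, or at least half do and their mean reaches it too, limit read from the data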;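 also: 0% = cytokine-treated negative control wells and 100% = positive control rescue; higher means more ATP so stronger rescue from cytokine killing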
Mdm2-MdmX inh – inhibitors of human Mdm2/MdmX interaction | O15151+Q00987 | SaOS-2 split-luciferase Mdm2/MdmX complementation, luminescence | inhibition, % at 8 µM | actives 3% (n = 330,000);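 active = inhibition of at least 50% at 8 µM in the primary screen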
GRIN3A LBD mod – modulators (binders) of human NR3A ligand-binding domain; Tm shift relative to glycine control, % at 25 µM; NR3A LBD differential scanning fluorimetry, Tm shift; 0% = protein alone, 100% = glycine-bound protein; actives 2.5% (n = 340,000); AID 1259313;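 active = melting temperature shift of at least 10% of the positive control shift, at one fixed dose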
CSC inhib – blocks cancer stem cells; cancer stem cell-like cells viability, luminescence; inhibition, % at 7.5 µM; actives 1.1% (n = 300,000); AID 2717; in the data active = inhibition above about 75%; tested in HMLE shEcad cells
MPTP inh – inhibitors of mitochondrial permeability transition pore. isolated mouse mitochondria, Ca2+ swelling absorbance, 30 min. inhibition, % at 10 µM. actives 1.4% (n = 360,000). AID 602449;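 active = inhibition of 50% or more, scaled per plate between neutral and stimulator controls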;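 also: 0% = DMSO wells given calcium and 100% = 1 mM EGTA wells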
Gli-Sufu confirm – Gli-SUFU antagonism confirmation, single concentration; inhibition, % at 5 µM; Sufu-KO-LIGHT cells, Gli luciferase reporter, luminescence; AID 602428; shares compounds with Gli-Sufu antag; actives 40% (n = 2,500);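 active = mean inhibition at 5 µM reaching about 45%, limit read from the data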;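 also: plate controls were DMSO-treated cells for no effect and wells lacking cells for full effect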
SufuKO cytotox – cytotoxic in Gli-SUFU antagonist counter-screen. shares compounds with Gli-Sufu antag. Sufu-KO-LIGHT cells cytotoxicity, ATP luminescence. cytotoxicity, % at 5 µM. actives 32% (n = 2,500). AID 651994;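 active = mean cytotoxicity at 5 µM above about 25%, limit read from the data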;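 also: cells exposed to compound overnight for roughly 16 to 18 hours; plate controls were DMSO wells with cells for no effect and medium without cells for full effect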
Wnt3a cs – Wnt3a reporter inhibition counter-screen | inhibition, % at 6.25 µM | Wnt-LIGHT cells, Wnt3a-driven luciferase reporter, luminescence | actives 20% (n = 2,500) | shares compounds with Gli-Sufu antag;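 active = mean inhibition above about 25%, limit read from the data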
MPTP counter – Rhodamine 123 counter-screen of mitochondrial pore hits. shares compounds with MPTP inh. isolated mitochondria, membrane potential, Rhodamine 123 fluorescence. inhibition, % at 10 µM. actives 78% (n = 5,000); in the data active = inhibition above about 22%;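 also: 0% = DMSO vehicle and 100% = positive control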
MPTP abs DR – dose response confirmation of mitochondrial permeability transition pore inhibitors; shares compounds with MPTP inh; isolated mitochondria swelling, absorbance; IC50, µM; actives 58% (n = 780); AID 651561; in the data active = IC50 below about 20 µM
MPTP cs DR – active in counter-screen for permeability transition pore inhibitors; shares compounds with MPTP inh; isolated mitochondria counterscreen, fluorescence read-out; IC50, µM; actives 49% (n = 780); in the data active = IC50 below about 80 µM
An asterisk follows results filed as active; . = no result shown. Most compounds without a hit are left out; they make up all but 6.6% or so of the library.

SMILES	Gli-Sufu antag	Beta apoptosis	Mdm2-MdmX inh	GRIN3A LBD mod	CSC inhib	MPTP inh	Gli-Sufu confirm	SufuKO cytotox	Wnt3a cs	MPTP counter	others
Cc1cccc(COc2ccc(/C=N/NC(=O)c3nnn(-c4nonc4N)c3C)cc2)c1	-31.2	-7.2	5.2	3.7	-11.8	0.5	.	.	.	.
Cc1ccc(-c2noc(C3CCCN(C(=O)c4ccc(C(C)(C)C)cc4)C3)n2)o1 (stereo not drawn)	50.3	3.6	-17.1	-1.2	.	61.1*	33.7	0.6	-68.5	39.0*
COc1ccc(CCN(C)C(=O)Cc2ccc(-c3ccccc3)cc2)cc1OC	59.6*	18.4	14.4	-2.7	6.7	64.4*	14.8	6.1	-43.7	72.4*
CCCCOCCCNc1ncnc2c1[nH]c1ccccc12	80.7*	113.5*	25.2	-6.9	25.6	92.5*	82.0*	27.2*	17.4	92.7*
COc1ccc(NS(=O)(=O)c2ccc(N3CCCCC3)c(N)c2)cc1	57.9*	102.4*	15.3	-6.3	21.5	90.2*	73.5*	26.9*	16.1	86.8*
CCN(C(=O)c1ccc(C(C)(C)C)cc1)c1nnc(Cn2nnc3ccccc32)s1	60.6*	111.8*	45.8	-0.6	62.0	105.3*	60.7*	33.4*	41.6*	92.1*
Cc1nc2ccccn2c1C(=O)NNS(=O)(=O)c1ccc(C(C)(C)C)cc1	50.7	31.6	-4.7	-4.5	-9.7	75.9*	47.8*	27.3*	6.2	71.6*
Cc1ccccc1NC(=O)C1C(=O)Nc2ccccc2C(=O)N1Cc1ccccc1 (stereo not drawn)	.	.	.	.	.	0.3	.	.	.	.
COc1cc(C=C(C#N)c2ccc([N+](=O)[O-])cc2)ccc1O	.	.	.	.	.	2.5	.	.	.	.
CN(CCOc1ccc(Cl)cc1)C(=O)c1cccc(S(=O)(=O)N2CCN(c3ccc(F)cc3)CC2)c1	70.1*	.	.	-2.2	.	57.9*	64.5*	25.8*	1.5	90.2*
CC(=O)c1c(C)[nH]c(C(=O)OCC(=O)Nc2ccc(Cl)cc2[N+](=O)[O-])c1C	74.8*	112.6*	35.7	-14.3	-3.4	90.6*	74.7*	30.7*	24.0	93.0*
COC(=O)c1cc(NC(=O)c2ccc(F)cc2)cc(C(=O)OC)c1	5.4	8.8	11.8	-0.3	-6.5	-3.3	.	.	.	.
CNc1nc(NCC2CCCCC2)c2sccc2n1	.	.	.	.	.	17.0	.	.	.	.
CN(CC(=O)Nc1ccc(F)c(F)c1F)C(=O)Cc1ccc2c(c1)OCCO2	3.1	-1.6	11.5	2.2	15.6	-1.1	.	.	.	.
CC(C)(C)OC(=O)NCCCCCc1cn(CC(=O)NCCCCCCCCCCC(=O)N2CCN(C(=O)OC(C)(C)C)CC2)nn1	55.7*	61.1	-0.5	0.6	-0.9	94.3*	62.1*	26.3*	-37.5	-1.5	MPTP abs DR=1.99*;MPTP cs DR=<2.5*
Cn1c(SCC(=O)NC2CCS(=O)(=O)C2)nc2ccccc21 (stereo not drawn)	-0.1	-5.3	16.3	1.2	-18.0	-0.3	.	.	.	.
COc1ccc(-c2nc(CN3CCN(c4ncnc5ccccc45)CC3)c(C)o2)c(OC)c1	59.7*	44.3	32.7	-1.2	-10.2	66.1*	35.0	8.9	-3.2	28.6*
CCCCOC(=O)c1[nH]c2c(c1C)C(=O)CC(c1cc(OC)c(OC)c(OC)c1)C2 (stereo not drawn)	52.0	74.9*	26.1	-2.2	25.2	69.9*	60.4*	24.4	12.1	90.2*
CCc1noc(C)c1C(=O)N(CC)c1nc2c(C)cccc2s1	-8.5	-3.1	12.3	-0.9	2.0	1.1	.	.	.	.
Cc1cc(OCCOCCN(C)CCO)cc(C)c1Cl	8.2	0.2	14.8	-2.1	-3.2	1.8	.	.	.	.
Cc1ccc(C)c(SCC(=O)Nc2ccc(C)c(S(=O)(=O)N3CCOCC3)c2)c1	0.3	-15.8	8.2	-3.0	.	1.2	.	.	.	.
CSc1ncc(Cl)c(C(=O)Nc2ccc(C)c(C)c2)n1	.	2.4	16.4	1.7	5.9	-0.1	.	.	.	.
Cc1cc(NC2CCCCC2)nc(NCc2ccccc2)n1	79.5*	104.4*	28.2	-4.1	16.0	85.8*	57.8*	33.5*	17.3	110.9*
O=C(CSc1nnc(Cn2nnc3ccccc32)o1)N(Cc1ccc(F)cc1)c1ccccc1	68.3*	108.7*	12.9	1.6	39.8	85.2*	56.8*	44.7*	21.0	93.8*
Cn1nc(CC(=O)Nc2ccc3c(c2)CCC3)c2ccccc2c1=O	71.7*	.	22.6	0.1	.	94.8*	68.1*	40.7*	3.0	78.1*
SMILES	Gli-Sufu antag	Beta apoptosis	Mdm2-MdmX inh	GRIN3A LBD mod	CSC inhib	MPTP inh	Gli-Sufu confirm	SufuKO cytotox	Wnt3a cs	MPTP counter	others
O=C(Nc1ccccc1)N(CCc1nc2ccccc2[nH]1)C1CCCC1	-5.2	6.2	-7.6	-0.5	-6.6	-0.4	.	.	.	.
O=C(NC(Cc1c[nH]c2ccccc12)C(=O)O)/C(=C/c1ccc(F)cc1)NC(=O)c1ccccc1 (stereo not drawn)	-3.4	-0.8	10.2	0.0	-8.0	1.7	.	.	.	.
CSc1cccc(NC(=O)c2[nH]c(C)c(C(C)=O)c2C)c1	-28.2	.	-14.7	-6.6	2.3	4.5	.	.	.	.
Cn1cc(Br)c(C(=O)N/N=C/c2cc3ccccc3nc2Cl)n1	8.4	-1.6	21.9	-0.6	-9.5	0.2	.	.	.	.
CC1(C)CC(=O)C2=C(C1)c1c(ccc3ccccc13)NC2c1ccc(C(=O)O)cc1 (stereo not drawn)	-18.5	0.2	0.7	-1.0	-11.3	0.0	.	.	.	.
O=C(c1cccc(S(=O)(=O)N2CCN(c3ccc(F)cc3)CC2)c1)N1CCCC(C(F)(F)F)C1 (stereo not drawn)	56.6*	.	31.3	-0.5	9.3	73.0*	62.3*	34.1*	6.7	84.8*
CCn1cc(CN(C)S(=O)(=O)c2ccc3ccccc3c2)c(C)n1	52.6	52.3	26.8	-0.8	10.7	91.4*	50.0*	21.6	27.9*	84.6*
CCc1ccc(N=C2NC(=O)/C(=C/c3cc(OC)c(OC)c(OC)c3)S2)cc1	42.9	4.4	46.1	-7.0	44.1	0.9	.	.	.	.
S=C(NCc1ccc(Cl)cc1)Nc1ccncc1	63.3*	59.6	8.5	-1.2	-2.2	98.3*	49.2*	13.9	35.8*	102.9*

Screening data deposited in PubChem by several laboratories.
